Measured values from PubChem BioAssay (NCATS).
“And” between values parts separate entries of the source, which are not always exact repeats. Equal entries are not always repeated. Inconclusive results are not listed. The source made the active and inactive calls. Unless noted, the call rests on the fitted dose curve; in most records, active means well fitted curve in the direction sought with a large enough effect; inconclusive means small, poorly fitted or top-dose-only effect, or another doubt; inactive means no such curve, though single readings can be large; an effect the other way counts as inactive or inconclusive. Numbered stars: 1 amine (or outer) side, 2 acyl side, 3 side chain; on linkers, the order of the positions; unused ones are H or OH. Bridge positions count the residues as written; N and C are the ends. Square brackets hold non-standard residues; d marks the D form. Peptide text beside a SMILES is read from it. I, II: the chains in the order shown. Actinocin(9to1) = Cc1c2oc3c(C)ccc(C(=O)[*:1])c3nc-2c(C(=O)[*:2])c(N)c1=O; NMeV = CN[C@H](C(=O)O)C(C)C; Sar = CNCC(=O)O

Columns and labels:
[1] = qHTS assay for small molecule disruptors of the mitochondrial membrane potential - 5 hr assay (AID 651755; calls by dose curve; further: on the % scale 0 is the no-effect control and ±100 the full control effect; nearly all actives have a fitted effect of over 40% in size)
Outline: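 Seed HepG2 overnight, add compound, incubate 5 hr at 37C and 5% CO2, stain 30 min with Mito-MPS, then measure monomer (490/535 nm) and aggregate (540/590 nm) fluorescence.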

[2] = biological target: Tumor necrosis factor (Homo sapiens) (UniProt P01375); assay: qHTS assay to identify small molecules that stimulate Tumor Necrosis Factor-alpha (TNF-alpha) secretion (AID 651757; active means well fitted curve in the direction sought with a large enough effect in the signal ratio; the % refers to the signal ratio; further: 0% is about no effect)
Outline: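 Using 3000 THP-1 cells per well, compounds and controls were applied for 17 hrs at 37 C. Detection followed with two labeled anti-TNF-alpha antibodies (cryptate donor, XL665 acceptor) for 3 hr at room temperature, measured by TR-FRET.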

[3] = biological target: Peroxisome proliferator-activated receptor alpha (Homo sapiens) (UniProt Q07869); assay: qHTS assay for small molecule agonists of the peroxisome proliferator-activated receptor alpha (PPARalpha) signaling pathway (AID 651778); conditions: PathHunter PPARalpha complementation, chemiluminescence, 6 h; max response: active compounds read high; further: % of control where 0% means no effect
Outline: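 Cells plated at 2,000/well and held overnight at 37 C, 5% CO2, then compound added by pin tool for 6 hr; after PathHunter detection reagent and 60 min at room temperature, chemiluminescence from enzyme complementation was read.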

[4] = biological target: Nuclear receptor ROR-gamma (Homo sapiens) (UniProt P51449); assay: qHTS assay for small molecule antagonists of the retinoid-related orphan receptor gamma (ROR-gamma) signaling pathway (AID 651802); further: nearly all actives have a fitted effect of over 60% in size; further: potency means the concentration at half of the fitted maximal effect
Outline: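 Doxycycline-induced reporter activity in engineered CHO cells (TET-inducible ROR, RORE-LUC) was measured by luminescence after 16hr compound exposure at 37C.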

[5] = qHTS assay for small molecule agonists of the antioxidant response element (ARE) signaling pathway measured by Nrf2-dependant transcriptional activity (AID 720636; active means well fitted curve in the direction sought with a large enough effect in the repeat runs; an effect the other way counts as inactive or inconclusive; further: % of control where 0% means no effect)
Outline: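 ARE-luc HepG2 cells carrying an Nrf2-responsive luciferase reporter, in medium with 1% dialyzed FBS, exposed to compound for 16 hr at 37 C, 5% CO2. Luminescence read 30 min after ONE-Glo addition.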

[6] = qHTS assay for small molecule antagonists of the retinoid-related orphan receptor gamma (ROR-gamma) signaling pathway - cell viability counter screen (AID 720652; active means well fitted curve in the direction sought with a large enough effect in the repeat runs; an effect the other way counts as inactive or inconclusive;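 further: compound exposure lasted 16 hr before ATP read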; further: potency means the concentration at half of the fitted maximal effect)
Outline: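 ATP-based viability readout in the ROR-gamma reporter CHO cells after 16 hr compound exposure under doxycycline induction.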

[7] = qHTS assay for small molecule agonists of the antioxidant response element (ARE) signaling pathway measured by Nrf2-dependant transcriptional activity - cell viability counter screen (AID 720653; active means well fitted curve in the direction sought with a large enough effect in the repeat runs; an effect the other way counts as inactive or inconclusive; further: on the % scale 0 is the no-effect control and ±100 the full control effect); conditions: ARE-bla HepG2 viability, CellTiter-Glo ATP luminescence, 16 h; active compounds read low
Outline: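 ARE-bla HepG2 cells (2,000/well) rested 5 hrs at 37C/5% CO2, then exposed to compounds in DMSO for 16 hrs. Viability was read in the same wells as intracellular ATP by luminescence, 30 min at room temperature after reagent addition.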

[8] = qHTS Assay for Identifying Gametocytocidal Compounds (AID 743244); further: potency means the concentration at half of the fitted maximal effect;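 on max response: on the % scale 0 is the no-effect control and ±100 the full control effect; actives lower the fluorescent signal which means gametocytes are killed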; conditions: P. falciparum 3D7 stage III-V gametocytes, alamarBlue, 72 h; max response: active compounds read low
Outline: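 In this qHTS viability screen, late-stage 3D7 gametocytes are incubated with compound for 72 h, then with alamarBlue for 24 h; reduced resorufin fluorescence marks killing.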

[9] = qHTS assay for cell viability of HEK293 cells (AID 743288); conditions: ATP luminescence (CellTiter-Glo), 18 h, active compounds read low; further: on the % scale 0 is the no-effect control and ±100 the full control effect; nearly all actives have a fitted effect of over 50% in size
Outline: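 After 18 h compound exposure at 37 C, parental HEK293 cells (2,000/well) are lysed with CellTiter-Glo and luminescence is read following 30 min at room temperature.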

[10] = qHTS assay for cell viability of the p53RE-bla HCT-116 cell line (AID 743292); further: on the % scale 0 is the no-effect control and ±100 the full control effect; nearly all actives have a fitted effect of over 55% in size
Outline: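 CellSensor p53RE-bla HCT-116 cells (4,000/well) pre-incubated 5 h at 37 C, then exposed to compounds in DMSO for 16 h at 37 C. Viability read as ATP content by CellTiter-Glo luminescence after 30 min at room temperature.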

[11] = qHTS for compounds that reverse cellular toxicity of Amyloid beta (A-beta) peptide in yeast: LOPAC Validation Assay (AID 720559);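 further: plate controls were DMSO for no effect and equimolar ferric chloride plus clioquinol rescue for full effect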
Outline: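 Yeast cells expressing toxic A-beta were combined with pinned compounds in growth medium and incubated 48 hr at 30 C. Growth was read as absorbance at 600 nm and normalized to DMSO and to an equimolar FeCl3/clioquinol positive control.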

[12] = qHTS for Activators of Parkin Expression: LOPAC Validation Assay (FLuc Reporter) (AID 720573;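 further: 0% = DMSO and 100% = positive control compounds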)
Outline: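 Neuronal cell line stably carrying FLuc/NLuc coincidence reporter under Parkin promoter; cells plated 24 h, then compounds added in 7-point dose response for 24 h at 37 C. FLuc luminescence read; normalized to DMSO and positive control (100%).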

[13] = biological target: T1, Hexokinase-4 (Homo sapiens) + Glucokinase regulatory protein (Homo sapiens) (UniProt P35557+Q14397); assay: qHTS assay for inhibitors of recombinant human GCK-GKRP interaction: Diaphorase-coupled assay (AID 743205)
Outline: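 GST-GCK (10 nM) with FLAG-GKRP (10 nM), 5 mM glucose and 0.4 mM ATP in pH 7.6 Hepes; compounds preincubated 20 min with substrate. G6PDH/diaphorase coupling converts resazurin to resorufin, read kinetically (ex 525/em 590 nm) for 30 min.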

[14] = biological target: T1, Hexokinase-4 (Homo sapiens) + Glucokinase regulatory protein (Homo sapiens); assay: qHTS assay for inhibitors of recombinant human GCK-GKRP interaction: ADP-Glo assay (AID 743206);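 further: plate controls were DMSO plus enzyme for no effect and no enzyme for full effect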
Outline: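 Pin-transferred compounds meet a 15 nM GST-GCK/15 nM FLAG-GKRP/2 uM S6P mix (dispense concentrations). ATP is then added to 0.4 mM final with 5 mM glucose, and the reaction runs 60 min at room temperature. ADP is quantified luminescently.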

Sequence of Nuclear receptor ROR-gamma (Homo sapiens) (P51449 whole entry, looked up): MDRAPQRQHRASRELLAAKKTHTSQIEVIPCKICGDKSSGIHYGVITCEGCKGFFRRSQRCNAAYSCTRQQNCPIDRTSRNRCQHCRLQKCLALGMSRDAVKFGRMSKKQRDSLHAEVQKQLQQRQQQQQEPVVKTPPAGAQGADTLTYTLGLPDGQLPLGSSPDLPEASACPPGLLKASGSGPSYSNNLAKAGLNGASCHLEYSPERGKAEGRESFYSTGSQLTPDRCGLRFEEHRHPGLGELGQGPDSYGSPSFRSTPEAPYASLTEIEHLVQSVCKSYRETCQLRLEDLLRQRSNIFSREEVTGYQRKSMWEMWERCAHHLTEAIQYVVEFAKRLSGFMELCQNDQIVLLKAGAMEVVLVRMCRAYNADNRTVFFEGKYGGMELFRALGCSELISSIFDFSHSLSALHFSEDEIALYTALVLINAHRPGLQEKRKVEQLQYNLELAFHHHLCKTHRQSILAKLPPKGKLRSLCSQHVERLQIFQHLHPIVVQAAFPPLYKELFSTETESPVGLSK
Sequence of Peroxisome proliferator-activated receptor alpha (Homo sapiens) (Q07869 whole entry, looked up): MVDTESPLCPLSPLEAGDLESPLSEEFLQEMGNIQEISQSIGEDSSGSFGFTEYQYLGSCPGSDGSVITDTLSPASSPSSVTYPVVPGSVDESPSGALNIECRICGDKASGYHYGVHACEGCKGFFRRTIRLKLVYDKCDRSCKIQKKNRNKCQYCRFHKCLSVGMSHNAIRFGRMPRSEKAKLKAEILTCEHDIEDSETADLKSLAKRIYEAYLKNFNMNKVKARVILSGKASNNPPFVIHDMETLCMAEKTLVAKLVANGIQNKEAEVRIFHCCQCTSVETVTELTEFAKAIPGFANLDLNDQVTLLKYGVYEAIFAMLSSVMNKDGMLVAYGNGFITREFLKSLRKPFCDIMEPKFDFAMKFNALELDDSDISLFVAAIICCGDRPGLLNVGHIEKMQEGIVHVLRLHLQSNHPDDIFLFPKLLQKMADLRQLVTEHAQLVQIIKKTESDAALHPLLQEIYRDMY
T1 sequence (P35557 whole entry, looked up): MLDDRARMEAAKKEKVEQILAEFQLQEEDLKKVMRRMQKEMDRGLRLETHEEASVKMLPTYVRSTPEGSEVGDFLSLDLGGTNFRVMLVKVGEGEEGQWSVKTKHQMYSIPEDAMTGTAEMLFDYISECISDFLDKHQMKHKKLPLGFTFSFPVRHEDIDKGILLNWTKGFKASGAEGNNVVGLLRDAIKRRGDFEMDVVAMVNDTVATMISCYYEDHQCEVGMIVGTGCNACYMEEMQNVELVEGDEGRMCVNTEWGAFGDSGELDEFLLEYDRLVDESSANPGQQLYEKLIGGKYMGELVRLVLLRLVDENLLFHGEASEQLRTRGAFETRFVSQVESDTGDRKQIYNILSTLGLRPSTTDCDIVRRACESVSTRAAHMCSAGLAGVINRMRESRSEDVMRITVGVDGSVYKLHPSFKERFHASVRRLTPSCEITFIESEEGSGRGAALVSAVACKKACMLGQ
T1 sequence (Q14397 whole entry, looked up): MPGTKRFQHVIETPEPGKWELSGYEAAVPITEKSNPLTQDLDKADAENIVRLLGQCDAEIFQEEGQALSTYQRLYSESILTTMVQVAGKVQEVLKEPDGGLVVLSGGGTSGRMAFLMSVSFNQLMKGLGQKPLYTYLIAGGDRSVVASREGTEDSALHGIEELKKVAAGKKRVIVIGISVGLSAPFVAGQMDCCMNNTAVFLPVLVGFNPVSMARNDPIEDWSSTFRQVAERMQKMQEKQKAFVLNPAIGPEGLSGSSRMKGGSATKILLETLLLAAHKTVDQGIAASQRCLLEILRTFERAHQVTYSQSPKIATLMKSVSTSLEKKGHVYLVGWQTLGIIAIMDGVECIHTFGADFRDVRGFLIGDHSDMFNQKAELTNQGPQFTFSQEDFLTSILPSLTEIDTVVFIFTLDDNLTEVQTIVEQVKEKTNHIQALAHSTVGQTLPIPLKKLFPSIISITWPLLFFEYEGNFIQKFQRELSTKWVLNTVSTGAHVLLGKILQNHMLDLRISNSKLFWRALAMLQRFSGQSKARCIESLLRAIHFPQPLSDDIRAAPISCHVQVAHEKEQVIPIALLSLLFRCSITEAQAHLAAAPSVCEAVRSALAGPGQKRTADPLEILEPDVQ
Sequence of Tumor necrosis factor (Homo sapiens) (P01375 whole entry, looked up): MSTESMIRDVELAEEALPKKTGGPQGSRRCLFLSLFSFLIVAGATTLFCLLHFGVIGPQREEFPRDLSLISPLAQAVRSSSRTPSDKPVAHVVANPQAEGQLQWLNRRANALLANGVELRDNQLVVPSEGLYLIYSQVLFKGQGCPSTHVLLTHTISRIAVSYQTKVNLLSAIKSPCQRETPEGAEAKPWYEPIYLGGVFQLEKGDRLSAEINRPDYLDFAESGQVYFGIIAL

CC(O)C(=O)O (stereo not drawn)
inactive: Potency [1] | outcome [2] | max response [3] -0.871% | Potency [4] | Potency [5] | Potency [6] | max response [7] -3.07% | max response [8] -6.68% | max response [9] 1.72% | outcome [10]

C[C@@H]1C(=O)NC2=Nc3cccc(Cl)c3CN21
inactive: outcome [11] | outcome [12] | outcome [13] | outcome [14] | max response [8] -15.6% and 9.95%

CN(C)/N=N/c1nc[nH]c1C(N)=O
inactive: max response [3] -3.55% | Potency [4] | Potency [5] | Potency [6] | max response [7] -9.97% | max response [8] 5.22% | max response [9] 4.22% | outcome [10]

O=C(O)c1cc2cc(Cc3cccnc3)ccc2o1
inactive: outcome [11] | outcome [12] | outcome [13] | outcome [14] | max response [8] 2.09% and 51.2%

Cc1c2oc3c(C)ccc(C(=O)N[C@@H]4C(=O)N[C@H](C(C)C)C(=O)N5CCC[C@H]5C(=O)N(C)CC(=O)N(C)[C@@H](C(C)C)C(=O)O[C@@H]4C)c3nc-2c(C(=O)N[C@@H]2C(=O)N[C@H](C(C)C)C(=O)N3CCC[C@H]3C(=O)N(C)CC(=O)N(C)[C@@H](C(C)C)C(=O)O[C@@H]2C)c(N)c1=O (I: T[dV]P[Sar][NMeV] / II: T[dV]P[Sar][NMeV]; ester I:1-I:C, II:1-II:C; linker I:N-II:N via Actinocin(9to1))
active: Potency [4] 26.6 nM | Potency [6] 106 nM | Potency [8] 70.8 nM
inactive: Potency [1] | outcome [2] | max response [3] -5.12% and -0.626% | max response [7] -29.7% and -9.89% | outcome [10]

COC(=O)[C@H]1[C@H]2C[C@H]3c4[nH]c5ccccc5c4CCN3C[C@H]2CC[C@@H]1O
inactive: outcome [11] | outcome [12] | outcome [13] | outcome [14] | max response [8] 13.2% and 17.2%

Nc1ccc(C(=O)O)cc1
inactive: outcome [2] | max response [3] 2.41% | Potency [4] | Potency [5] | Potency [6] | max response [7] 2.28% | max response [8] -1.31% | max response [9] 7.36% | outcome [10]

CC(C)(Oc1ccc(Cl)cc1)C(=O)O
inactive: max response [3] 8.18% | Potency [5] | max response [7] 10.5% | max response [8] 6.9% | max response [9] -4.41% | outcome [10]

CC/C(=C(/CC)c1ccc(O)cc1)c1ccc(O)cc1
inactive: outcome [2] | max response [3] -0.699% and -4.24% | Potency [5] | max response [7] 6.27% and -6.2% | max response [8] 26.7% | max response [9] -28.4% and -12.5% | outcome [10]
